Records with an inconclusive call do not appear. Entries that show only a call come without a potency. Unmarked numbers belong to inactive results. The source made the active and inactive calls. Calls follow the shape of the dose curve; as a rule, active = well fitted inhibition curve with a large enough effect; inconclusive = small, poorly fitted or top-dose-only effect; inactive = flat fitted curve, though single readings scatter. Numbered stars: 1 amine (or outer) side, 2 acyl side, 3 side chain; on linkers, the order of the positions; unused ones are H or OH. Bridge positions count the residues as written; N and C are the ends. Square brackets hold non-standard residues; d marks the D form. Peptide text beside a SMILES is read from it. I, II: the chains in the order shown. Actinocin(9to1) = Cc1c2oc3c(C)ccc(C(=O)[*:1])c3nc-2c(C(=O)[*:2])c(N)c1=O; NMeV = CN[C@H](C(=O)O)C(C)C; Sar = CNCC(=O)O
Tests used:
[1] = qHTS profiling for inhibitors of Plasmodium falciparum proliferation (AID 504749); also: nearly all actives have a fitted effect of over 60% in size; conditions: P. falciparum in erythrocytes, SYBR Green DNA, 72 h
Summary of the method: (§1)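 In a 72 h erythrocytic culture (37 C, humidified, 5% CO2) at 2.5% hematocrit and 0.3% starting parasitemia, compounds were tested; SYBR Green I in detergent lysis buffer stained parasite DNA overnight.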

3D7 = assay: as above; conditions: P. falciparum in erythrocytes, SYBR Green DNA, 72 h; series mostly up to 28.7 µM
Summary of the method: as §1

7G8 = assay: as above; conditions: P. falciparum in erythrocytes, SYBR Green DNA, 72 h; series mostly up to 28.7 µM
Summary of the method: as §1

AA1029 = assay: as above; conditions: P. falciparum in erythrocytes, SYBR Green DNA, 72 h; series mostly up to 28.7 µM
Summary of the method: as §1

AS120 = assay: as above; conditions: P. falciparum in erythrocytes, SYBR Green DNA, 72 h; series mostly up to 28.7 µM
Summary of the method: as §1

ATS189 = assay: as above; conditions: P. falciparum in erythrocytes, SYBR Green DNA, 72 h; series mostly up to 28.7 µM
Summary of the method: as §1

ATS95 = assay: as above; conditions: P. falciparum in erythrocytes, SYBR Green DNA, 72 h; series mostly up to 28.7 µM
Summary of the method: as §1

C2A = assay: as above; conditions: P. falciparum in erythrocytes, SYBR Green DNA, 72 h; series mostly up to 28.7 µM
Summary of the method: as §1

CP185 = assay: as above; conditions: P. falciparum in erythrocytes, SYBR Green DNA, 72 h; series mostly up to 28.7 µM
Summary of the method: as §1

CP191 = assay: as above; conditions: P. falciparum in erythrocytes, SYBR Green DNA, 72 h; series mostly up to 28.7 µM
Summary of the method: as §1

CP192 = assay: as above; conditions: P. falciparum in erythrocytes, SYBR Green DNA, 72 h; series mostly up to 28.7 µM
Summary of the method: as §1

CP194 = assay: as above; conditions: P. falciparum in erythrocytes, SYBR Green DNA, 72 h; series mostly up to 28.7 µM
Summary of the method: as §1

[2] = at 28.7 µM (top of the series), parasite line A
[3] = at 28.7 µM (top of the series), parasite line B
[4] = at 12.8 µM (top of the series), parasite line A
[5] = at 12.8 µM (top of the series), parasite line B
Potency is read from the fitted curve at half-maximal effect.

| Compound | Potency ([1]; parasite line A) | Potency ([1]; parasite line B) | Potency (3D7) | Potency (7G8) | Potency (AA1029) | Potency (AS120) | Potency (ATS189) | Potency (ATS95) | Potency (C2A) | Potency (CP185) | Potency (CP191) | Potency (CP192) | Potency (CP194) | activity, negative = inhibition [1, 2] [%] | activity, negative = inhibition [1, 3] [%] | activity, negative = inhibition [1, 4] [%] | activity, negative = inhibition [1, 5] [%] |
| --- | --- | --- | --- | --- | --- | --- | --- | --- | --- | --- | --- | --- | --- | --- | --- | --- | --- |
| NC(=NCCCCCCN=C(N)/N=C(\N)Nc1ccc(Cl)cc1)/N=C(\N)Nc1ccc(Cl)cc1 | 3.16 µM (active) | 3.98 µM (active) | 1.41 µM (active) | 0.251 µM (active) | 1 µM (active) | 1.26 µM (active) | 1.78 µM (active) | 2 µM (active) | 2.24 µM (active) | 1.78 µM (active) | 1.12 µM (active) | 1.69 µM (active) | 1.51 µM (active) |  |  |  |  |
| O=C(O)CCCCC(=O)O |  |  | inactive | inactive | inactive | inactive | inactive | inactive | inactive | inactive | inactive | inactive | inactive | -0.183 | 5.83 |  |  |
| CCOC(=O)n1ccn(C)c1=S |  |  | inactive | inactive | inactive | inactive | inactive | inactive | inactive | inactive | inactive | inactive | inactive |  |  | 10 | -6.82 |
| CCOc1ccc(NC(=O)CC(C)O)cc1 (centres undefined) |  |  | inactive | inactive | inactive | inactive | inactive | inactive | inactive | inactive | inactive | inactive | inactive | -3.02 | 4.79 |  |  |
| CCn1cc(C(=O)O)c(=O)c2cnc(N3CCCC3)nc21 |  |  | inactive | inactive | inactive | inactive | inactive | inactive | inactive | inactive | inactive | inactive | inactive |  |  | -13.8 | 2.72 |
| Oc1c(Cl)cc(Cl)cc1Sc1cc(Cl)cc(Cl)c1O |  |  | inactive | inactive | inactive | inactive | inactive | inactive | inactive | inactive | inactive | inactive | inactive | -0.752 | -1.75 |  |  |
| C1CCc2nnnn2CC1 |  |  | inactive | inactive | inactive | inactive | inactive | inactive | inactive | inactive | inactive | inactive | inactive | 11.2 | 0.626 |  |  |
| CC(=O)Oc1ccc(C(=C2CCCCC2)c2ccc(OC(C)=O)cc2)cc1 |  |  | inactive | inactive | inactive | inactive | inactive | inactive | inactive | inactive | inactive | inactive | inactive | 6.38 | 9.72 |  |  |
| O=C(CCN1CCC(c2ccccc2)C1)c1ccc2c(c1)OCCO2 (centres undefined) |  |  | inactive | inactive | inactive | inactive | inactive | inactive | inactive | inactive | inactive | inactive | inactive | 10.2 | 1.82 |  |  |
| CC(O)(P(=O)(O)O)P(=O)(O)O |  |  | inactive | inactive | inactive | inactive | inactive | inactive | inactive | inactive | inactive | inactive | inactive | 10.5 | 4.89 |  |  |
| Nc1cc(Cl)c(NC2=NCCN2)c(Cl)c1 |  |  | inactive | inactive | inactive | inactive | inactive | inactive | inactive | inactive | inactive | inactive | inactive | 18.9 | 15.3 |  |  |
| CC(C)(C)CC(C)(C)c1ccc(OCCOCC[N+](C)(C)Cc2ccccc2)cc1 | 3.55 µM (active) | 5.01 µM (active) | 1.78 µM (active) | 1.58 µM (active) | 4.47 µM (active) | 5.01 µM (active) | 7.08 µM (active) | 3.98 µM (active) | 3.16 µM (active) | 3.55 µM (active) | 1.58 µM (active) | 4.26 µM (active) | 3.79 µM (active) |  |  |  |  |
| CCOC(=O)OC(C)OC1=C(C(=O)Nc2ccccn2)N(C)S(=O)(=O)c2ccccc21 (centres undefined) |  |  | inactive | inactive | inactive | inactive | inactive | inactive | inactive | inactive | inactive | inactive | inactive | 3.03 | 19.4 |  |  |
| O=C(OCCOCCO)c1ccccc1Nc1cccc(C(F)(F)F)c1 |  |  | inactive | inactive | inactive | inactive | inactive | inactive | inactive | inactive | inactive | inactive | inactive |  |  | 9.49 | 3.82 |
| CC(=O)Nc1c(I)cc(I)c(C(=O)O)c1I |  |  | inactive | inactive | inactive | inactive | inactive | inactive | inactive | inactive | inactive | inactive | inactive | 6.87 | 14.3 |  |  |
| CCCn1c(=O)[nH]c(=O)c2[nH]cnc21 |  |  | inactive | inactive | inactive | inactive | inactive | inactive | inactive | inactive | inactive | inactive | inactive | -4.05 | 5.13 |  |  |
| Cc1c2oc3c(C)ccc(C(=O)N[C@@H]4C(=O)N[C@H](C(C)C)C(=O)N5CCC[C@H]5C(=O)N(C)CC(=O)N(C)[C@@H](C(C)C)C(=O)O[C@@H]4C)c3nc-2c(C(=O)N[C@@H]2C(=O)N[C@H](C(C)C)C(=O)N3CCC[C@H]3C(=O)N(C)CC(=O)N(C)[C@@H](C(C)C)C(=O)O[C@@H]2C)c(N)c1=O (I: T[dV]P[Sar][NMeV] / II: T[dV]P[Sar][NMeV]; ester I:1-I:C, II:1-II:C; linker I:N-II:N via Actinocin(9to1)) | 0.0035 µM (active) | 0.0063 µM (active) | 0.0056 µM (active) | 0.0013 µM (active) | 0.0045 µM (active) | 0.0045 µM (active) | 0.0032 µM (active) | 0.004 µM (active) | 0.0056 µM (active) | 0.0045 µM (active) | 0.0045 µM (active) | 0.006 µM (active) | 0.0054 µM (active) |  |  |  |  |
| CCCCCCC[N+](CC)(CC)CCCCc1ccc(Cl)cc1 | 1.78 µM (active) | 2.24 µM (active) | 1.41 µM (active) | 0.631 µM (active) | 2 µM (active) | 2.51 µM (active) | 2.82 µM (active) | 2.24 µM (active) | 1.58 µM (active) | 2 µM (active) | 2 µM (active) | 2.03 µM (active) | 2.28 µM (active) |  |  |  |  |
| Nc1ccc(C(=O)Nc2ccccc2N)cc1 |  |  | inactive | inactive | inactive | inactive | inactive | inactive | inactive | inactive | inactive | inactive | inactive | -0.627 | 14.4 |  |  |
| CCC(=O)c1c(O)cc(O)cc1O |  |  | inactive | inactive | inactive | inactive | inactive | inactive | inactive | inactive | inactive | inactive | inactive | -1.33 | 0.647 |  |  |
| CCCCCC=CCC=CCCCCCCCC(=O)OCC |  |  | inactive | inactive | inactive | inactive | inactive | inactive | inactive | inactive | inactive | inactive | inactive | 1.14 | 2.81 |  |  |
| O=C1c2ccccc2C(=O)C1c1ccccc1 |  |  | inactive | inactive | inactive | inactive | inactive | inactive | inactive | inactive | inactive | inactive | inactive |  |  | 17.2 | 11.5 |
| O=C(O)c1cc2cc(Cc3cccnc3)ccc2o1 |  |  | inactive | inactive | inactive | inactive | inactive | inactive | inactive | inactive | inactive | inactive | inactive | 9.24 | 5.6 |  |  |
| C[C@H](O)C(=O)Nc1c(I)c(C(=O)NC(CO)CO)c(I)c(C(=O)NC(CO)CO)c1I |  |  | inactive | inactive | inactive | inactive | inactive | inactive | inactive | inactive | inactive | inactive | inactive |  |  | -8.8 | 10.5 |
| CCOc1ccc2nc3cc(N)ccc3c(N)c2c1 | 7.94 µM (active) | 5.01 µM (active) | 11.2 µM (active) | 1.78 µM (active) | 7.94 µM (active) | 8.91 µM (active) | 7.08 µM (active) | 10 µM (active) | 6.31 µM (active) | 5.01 µM (active) | 5.01 µM (active) | 9.53 µM (active) | 15.1 µM (active) |  |  |  |  |
| Cc1cccn2c(=O)c(-c3nnn[nH]3)cnc12 |  |  | inactive | inactive | inactive | inactive | inactive | inactive | inactive | inactive | inactive | inactive | inactive | 7.08 | 2.69 |  |  |
| NCCc1ccn[nH]1 |  |  | inactive | inactive | inactive | inactive | inactive | inactive | inactive | inactive | inactive | inactive | inactive |  |  | 6.26 | 12.5 |
| Cc1c(N(C)CS(=O)(=O)O)c(=O)n(-c2ccccc2)n1C |  |  | inactive | inactive | inactive | inactive | inactive | inactive | inactive | inactive | inactive | inactive | inactive |  |  | 17.9 | 23.3 |
